Source: PubChem BioAssay (EPA / NIEHS)
Values joined by “and” are separate entries in the source; they are usually repeats but may differ in a detail not shown here. Identical values can stand only once. Results filed as inconclusive are left out. Where a structure was tested more than once in an assay, its records may differ in their call. Active and inactive are the calls of the source. The calls were made as follows, unless noted: active = hit-call score of the fitted dose curve at least 0.9, where 1 is the maximum; inactive = score below 0.9.

Experiments:
[1] = target: Nuclear respiratory factor 1 (Homo sapiens) (UniProt Q16656); assay: ATG_NRF1_CIS: Attagene CIS-FACTORIAL HepG2 Assay for human Nuclear Respiratory Factor 1 (NRF1) Orphan Gene (AID 2282987); conditions: HepG2 NRF1 cis-element reporter, Attagene multiplex; actives raise or lower the signal
Sequence of Nuclear respiratory factor 1 (Homo sapiens) (Q16656 whole entry, looked up): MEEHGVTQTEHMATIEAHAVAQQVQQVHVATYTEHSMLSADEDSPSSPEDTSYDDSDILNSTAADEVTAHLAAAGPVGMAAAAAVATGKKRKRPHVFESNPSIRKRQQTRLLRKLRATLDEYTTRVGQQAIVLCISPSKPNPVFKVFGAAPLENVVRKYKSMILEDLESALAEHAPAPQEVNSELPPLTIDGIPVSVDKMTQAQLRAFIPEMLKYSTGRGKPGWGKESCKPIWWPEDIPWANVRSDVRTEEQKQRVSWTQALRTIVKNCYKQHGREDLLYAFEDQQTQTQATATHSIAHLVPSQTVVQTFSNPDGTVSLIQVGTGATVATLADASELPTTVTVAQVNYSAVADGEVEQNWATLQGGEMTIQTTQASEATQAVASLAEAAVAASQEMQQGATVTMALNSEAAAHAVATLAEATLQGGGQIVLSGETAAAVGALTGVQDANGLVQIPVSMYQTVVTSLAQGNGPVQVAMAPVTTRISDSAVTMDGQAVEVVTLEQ
Outline: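 Transcriptional reporter readout, one component of a 52-endpoint multiplexed HepG2 panel. Exposure 24 h; mRNA detected via RT-PCR and fluorescent capillary electrophoresis; fitting in both directions against DMSO.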

[2] = ATG_NFI_CIS: Attagene CIS-FACTORIAL HepG2 Assay for human Nuclear Factor I (NFI) (AID 2282989); conditions: HepG2 cis-regulatory reporter, NFI response element transcription; actives raise or lower the signal
Outline: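 HepG2, transient MRTU, 24 h exposure; RNA→cDNA→PCR→FAM label→HpaI→CE fluorescence. Bidirectional fit, DMSO = baseline.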

[3] = target: Myc proto-oncogene protein (Homo sapiens) (UniProt P01106); assay: ATG_Myc_CIS: Attagene CIS-FACTORIAL HepG2 Assay for human Myelocytomatosis (Myc) Proto-Oncogene Transcription Factor (AID 2282990); conditions: HepG2, Attagene cis-reporter transcription factor activity; actives raise or lower the signal
Sequence of Myc proto-oncogene protein (Homo sapiens) (P01106 whole entry, looked up): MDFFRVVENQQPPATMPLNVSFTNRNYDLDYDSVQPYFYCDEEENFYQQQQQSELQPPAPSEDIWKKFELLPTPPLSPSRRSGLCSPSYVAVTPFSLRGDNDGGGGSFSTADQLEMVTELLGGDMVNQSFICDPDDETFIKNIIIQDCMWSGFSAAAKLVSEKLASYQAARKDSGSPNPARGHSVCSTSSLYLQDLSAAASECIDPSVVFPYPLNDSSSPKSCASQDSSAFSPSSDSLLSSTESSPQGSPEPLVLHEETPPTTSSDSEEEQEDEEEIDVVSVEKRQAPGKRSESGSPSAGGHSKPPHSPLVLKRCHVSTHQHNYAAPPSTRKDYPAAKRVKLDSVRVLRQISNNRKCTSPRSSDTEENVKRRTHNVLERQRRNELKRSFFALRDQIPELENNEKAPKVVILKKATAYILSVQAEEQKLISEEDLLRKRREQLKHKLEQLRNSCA
Outline: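 DMSO-normalised, bidirectionally fitted reporter mRNA signal. HepG2 cells transfected with cis reporter constructs, treated 24 h; transcripts detected by RT-PCR, 6-FAM primer extension and CE.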

[4] = ATG_NRF2_ARE_CIS: Attagene CIS-FACTORIAL HepG2 Assay for human Nuclear Factor Erythroid 2 Related Factor 2 (NFR2) response to Antioxidant Response Elements (ARE) (AID 2282992); conditions: HepG2 Attagene ARE/NRF2 reporter, transcription factor activity; actives raise or lower the signal
Outline: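 Readout: reporter mRNA quantified by RT-PCR plus FAM-labelled primer extension, HpaI digestion and capillary electrophoresis, 24 h after dosing transfected HepG2 cells. Gain or loss of signal is fitted bidirectionally against DMSO baseline.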

[5] = ATG_Oct_MLP_CIS: Attagene CIS-FACTORIAL HepG2 Assay for human Octamer-Binding Transcription Factor (Oct) (AID 2282993); conditions: HepG2 Attagene cis-factorial Oct reporter, mRNA; actives raise or lower the signal
Outline: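 Multiplexed cis-reporter assay in human liver HepG2 cells, 24 h incubation. Reporter RNA amplified and labelled, then resolved by capillary electrophoresis; DMSO serves as negative control and baseline.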

[6] = target: Cellular tumor antigen p53 (Homo sapiens) (UniProt P04637); assay: ATG_p53_CIS: Attagene CIS-FACTORIAL HepG2 Assay for human p53 Transcription Factor (AID 2282994); conditions: HepG2 p53 cis-element reporter, Attagene mRNA; actives raise or lower the signal
Sequence of Cellular tumor antigen p53 (Homo sapiens) (P04637 whole entry, looked up): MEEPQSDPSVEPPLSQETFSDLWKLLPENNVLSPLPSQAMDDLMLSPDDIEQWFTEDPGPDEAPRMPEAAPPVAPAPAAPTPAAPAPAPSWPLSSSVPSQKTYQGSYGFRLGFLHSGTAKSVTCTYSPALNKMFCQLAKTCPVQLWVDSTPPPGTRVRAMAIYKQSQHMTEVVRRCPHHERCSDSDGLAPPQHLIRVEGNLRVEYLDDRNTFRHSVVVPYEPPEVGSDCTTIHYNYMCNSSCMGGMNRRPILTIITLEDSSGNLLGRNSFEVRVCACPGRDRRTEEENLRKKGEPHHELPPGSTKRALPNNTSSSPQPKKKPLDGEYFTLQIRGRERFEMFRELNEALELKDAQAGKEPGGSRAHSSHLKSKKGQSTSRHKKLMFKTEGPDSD
Outline: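 Read-out: reporter mRNA by RT-PCR plus capillary electrophoresis with fluorescence detection. Human HepG2 liver cells carried transfected multi-reporter cis-element constructs, dosed 24 h. Gain or loss of signal fitted bidirectionally against DMSO control.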

[7] = BSK_3C_TissueFactor: BioMAP Diversity Plus: 3C Assay for Tissue Factor Biomarker Activity (AID 2282997); conditions: BioMAP 3C HUVEC, tissue factor biomarker readout; actives raise or lower the signal
Outline: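 HUVEC, 3C system, 24 h post-dose; Tissue Factor by ELISA; bidirectional fit vs DMSO baseline.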

[8] = BSK_3C_uPAR: BioMAP Diversity Plus: 3C Assay for Urokinase-type plasminogen activator receptor (uPAR) Biomarker Activity (AID 2282998); conditions: BioMAP 3C HUVEC, uPAR biomarker ELISA; actives raise or lower the signal
Outline: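 Dose primary human umbilical vein endothelial cells, incubate 24 h, measure cell-surface uPAR by ELISA, then fit the signal in both directions against the DMSO negative control.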

[9] = BSK_3C_VCAM1: BioMAP Diversity Plus: 3C Assay for Vascular cell adhesion molecule 1 (VCAM1) Biomarker Activity (AID 2282999); conditions: BioMAP 3C HUVEC, VCAM1 ELISA, cytokine-stimulated; actives raise or lower the signal
Outline: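 Vascular primary endothelium (human umbilical vein) was exposed to chemicals and assayed 24 h later. VCAM-1 levels came from ELISA, with DMSO serving as baseline for bidirectional fitting.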

[10] = BSK_4H_Eotaxin3: BioMAP Diversity Plus: 4H Assay for Eotaxin 3 Biomarker Activity (AID 2283000); conditions: primary human endothelial cells (HUVEC); actives raise or lower the signal
Outline: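 Readout is Eotaxin-3 (CCL26) level by ELISA in primary human umbilical vein endothelial cells harvested 24 h after chemical exposure; activity fitted in both directions against DMSO control.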

[11] = target: human Peroxisome Proliferator-activated Receptor alpha (PPARa), PPARA (gene 5465) (UniProt Q07869); assay: ATG_PPARa_TRANS: Attagene TRANS-FACTORIAL HepG2 Assay for human Peroxisome Proliferator-activated Receptor alpha (PPARa) (AID 2283001; active = hit-call score of the fitted dose curve at least 0.9, where 1 is the maximum)
Sequence of human Peroxisome Proliferator-activated Receptor alpha (PPARa), PPARA (gene 5465) (Q07869 whole entry, looked up, the tested form may be a part): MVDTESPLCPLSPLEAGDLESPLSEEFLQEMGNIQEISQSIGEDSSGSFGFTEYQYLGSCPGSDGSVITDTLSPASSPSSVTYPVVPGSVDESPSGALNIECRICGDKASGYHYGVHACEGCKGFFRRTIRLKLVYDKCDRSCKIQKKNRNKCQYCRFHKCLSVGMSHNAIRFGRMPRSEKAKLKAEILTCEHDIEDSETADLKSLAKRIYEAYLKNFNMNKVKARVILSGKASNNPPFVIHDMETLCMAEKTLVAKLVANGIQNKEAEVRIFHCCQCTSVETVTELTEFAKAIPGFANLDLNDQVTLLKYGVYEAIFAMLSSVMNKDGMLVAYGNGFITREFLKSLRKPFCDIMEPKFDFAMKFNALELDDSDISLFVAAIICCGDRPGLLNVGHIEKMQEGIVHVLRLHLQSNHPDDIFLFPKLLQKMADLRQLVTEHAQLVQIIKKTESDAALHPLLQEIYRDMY
Outline: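 Exposure: 24 h, transiently transfected HepG2 cells. Endpoint: GAL4-UAS reporter mRNA, RT-PCR with capillary electrophoresis fluorescence. Baseline: DMSO; increases fitted.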

[12] = read-out: Intercellular Adhesion Molecule 1 (ICAM1), ICAM1 (gene 3383); assay: BSK_3C_ICAM1: BioMAP Diversity Plus: 3C Assay for Intercellular Adhesion Molecule 1 (ICAM1) Biomarker Activity (AID 2283003); conditions: primary human endothelial cells (HUVEC); actives raise or lower the signal
Outline: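 Using DMSO as baseline, bidirectional curve fitting was applied to ICAM-1 ELISA signals from HUVEC in the 3C system, measured 24 h after compound addition.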

[13] = BSK_3C_Proliferation: Cell Proliferation Assessment in the BioMAP Diversity Plus: 3C Assay (AID 2283006); conditions: primary human endothelial cells (HUVEC);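 as to AC50: potency may reflect either rise or fall in cell number versus DMSO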
Outline: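 Measured here: sulforhodamine B (0.1%) staining of TCA-fixed sub-confluent umbilical vein endothelial cultures 48 h post-dosing, absorbance 560 nm. DMSO served as negative control and baseline; both signal gain and loss were modelled.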

[14] = target: Peroxisome proliferator-activated receptor gamma (Homo sapiens) (UniProt P37231); assay: ATG_PPARg_TRANS: Attagene TRANS-FACTORIAL HepG2 Assay for human Peroxisome Proliferator-activated Receptor-gamma (PPARg) (AID 2283007; active = hit-call score of the fitted dose curve at least 0.9, where 1 is the maximum)
Sequence of Peroxisome proliferator-activated receptor gamma (Homo sapiens) (P37231 whole entry, looked up): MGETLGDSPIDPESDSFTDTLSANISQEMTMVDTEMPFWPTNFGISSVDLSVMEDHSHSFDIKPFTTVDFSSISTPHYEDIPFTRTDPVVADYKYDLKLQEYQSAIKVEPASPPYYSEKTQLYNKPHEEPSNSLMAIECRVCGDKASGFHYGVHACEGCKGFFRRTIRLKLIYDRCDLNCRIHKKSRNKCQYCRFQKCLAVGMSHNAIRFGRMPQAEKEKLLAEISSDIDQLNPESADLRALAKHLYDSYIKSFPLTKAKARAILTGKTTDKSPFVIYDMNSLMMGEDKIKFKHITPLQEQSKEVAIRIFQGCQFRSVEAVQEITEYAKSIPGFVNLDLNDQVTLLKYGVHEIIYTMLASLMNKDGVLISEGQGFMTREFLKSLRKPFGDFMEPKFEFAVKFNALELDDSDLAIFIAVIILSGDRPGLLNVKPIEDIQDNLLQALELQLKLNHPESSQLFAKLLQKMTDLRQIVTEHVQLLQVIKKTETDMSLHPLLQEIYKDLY
Outline: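 Multiplexed reporter transcription units in HepG2, 24 h dosing, reporter transcripts quantified by fluorescent RT-PCR and capillary electrophoresis. Increase over DMSO scored.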

[15] = target: Nuclear receptor subfamily 1 group I member 2 (Homo sapiens) (UniProt O75469); assay: ATG_PXR_TRANS: Attagene TRANS-FACTORIAL HepG2 Assay for human Pregnane X Receptor (PXR) (AID 2283008; active = hit-call score of the fitted dose curve at least 0.9, where 1 is the maximum)
Sequence of Nuclear receptor subfamily 1 group I member 2 (Homo sapiens) (O75469 whole entry, looked up, the tested form may be a part): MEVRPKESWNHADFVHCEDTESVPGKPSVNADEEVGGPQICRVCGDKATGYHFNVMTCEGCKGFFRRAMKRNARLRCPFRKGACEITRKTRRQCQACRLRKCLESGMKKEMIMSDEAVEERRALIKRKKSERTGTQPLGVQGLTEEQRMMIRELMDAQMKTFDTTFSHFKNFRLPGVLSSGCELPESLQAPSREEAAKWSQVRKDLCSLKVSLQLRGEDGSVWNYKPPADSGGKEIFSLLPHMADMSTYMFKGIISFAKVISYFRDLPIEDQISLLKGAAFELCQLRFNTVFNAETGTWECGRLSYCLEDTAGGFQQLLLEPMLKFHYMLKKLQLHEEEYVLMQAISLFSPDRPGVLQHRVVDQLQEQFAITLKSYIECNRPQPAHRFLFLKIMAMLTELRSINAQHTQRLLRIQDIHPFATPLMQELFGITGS
Outline: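 Trans-factorial format: exogenous NR-Gal4 fusion activity, not endogenous factor, in transfected human HepG2 liver cells. After 24 h dosing, RNA isolated, reverse-transcribed, amplified and resolved by capillary electrophoresis; induction scored versus DMSO.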

[16] = ATG_NF_kB_CIS: Attagene CIS-FACTORIAL HepG2 Assay for human Nuclear Factor Kappa B (NF-kB) (AID 2282991); conditions: HepG2 Attagene cis-factorial NF-kB reporter mRNA; actives raise or lower the signal
Outline: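 HepG2, transient multi-reporter transfection, cis promoter elements (endogenous TFs). 24 h exposure. Total RNA → RT → PCR → 6-FAM label → HpaI → CE. Gain/loss vs DMSO.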

[17] = target: human Peroxisome Proliferator-activated Receptor delta (PPARd), PPARD (gene 5467) (UniProt Q03181); assay: ATG_PPARd_TRANS: Attagene TRANS-FACTORIAL HepG2 Assay for human Peroxisome Proliferator-activated Receptor delta (PPARd) (AID 2283002; active = hit-call score of the fitted dose curve at least 0.9, where 1 is the maximum)
Sequence of human Peroxisome Proliferator-activated Receptor delta (PPARd), PPARD (gene 5467) (Q03181 whole entry, looked up, the tested form may be a part): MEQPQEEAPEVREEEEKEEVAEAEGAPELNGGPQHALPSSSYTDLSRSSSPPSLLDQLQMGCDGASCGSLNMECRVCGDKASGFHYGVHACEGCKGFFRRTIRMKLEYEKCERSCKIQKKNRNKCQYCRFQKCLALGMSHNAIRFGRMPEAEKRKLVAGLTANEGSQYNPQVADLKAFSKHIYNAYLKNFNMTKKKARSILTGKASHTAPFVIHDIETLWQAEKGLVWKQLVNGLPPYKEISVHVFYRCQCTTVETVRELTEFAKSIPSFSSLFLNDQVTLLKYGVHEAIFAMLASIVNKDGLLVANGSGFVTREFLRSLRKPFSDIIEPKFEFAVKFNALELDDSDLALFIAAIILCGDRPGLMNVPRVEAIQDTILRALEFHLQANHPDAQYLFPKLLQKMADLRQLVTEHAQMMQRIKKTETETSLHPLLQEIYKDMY
Outline: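 Measured quantity: GAL4-UAS reporter transcript induction in HepG2 after 24 h chemical dosing, with NR-Gal4 chimeras supplied by transient transfection. Detection by RT-PCR and capillary electrophoresis; upward fit against DMSO.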

[18] = target: human Retinoic Acid Receptor beta (RARb), RARB (gene 5915) (UniProt P10826); assay: ATG_RARb_TRANS: Attagene TRANS-FACTORIAL HepG2 Assay for human Retinoic Acid Receptor beta (AID 2283004; active = hit-call score of the fitted dose curve at least 0.9, where 1 is the maximum)
Sequence of human Retinoic Acid Receptor beta (RARb), RARB (gene 5915) (P10826 whole entry, looked up, the tested form may be a part): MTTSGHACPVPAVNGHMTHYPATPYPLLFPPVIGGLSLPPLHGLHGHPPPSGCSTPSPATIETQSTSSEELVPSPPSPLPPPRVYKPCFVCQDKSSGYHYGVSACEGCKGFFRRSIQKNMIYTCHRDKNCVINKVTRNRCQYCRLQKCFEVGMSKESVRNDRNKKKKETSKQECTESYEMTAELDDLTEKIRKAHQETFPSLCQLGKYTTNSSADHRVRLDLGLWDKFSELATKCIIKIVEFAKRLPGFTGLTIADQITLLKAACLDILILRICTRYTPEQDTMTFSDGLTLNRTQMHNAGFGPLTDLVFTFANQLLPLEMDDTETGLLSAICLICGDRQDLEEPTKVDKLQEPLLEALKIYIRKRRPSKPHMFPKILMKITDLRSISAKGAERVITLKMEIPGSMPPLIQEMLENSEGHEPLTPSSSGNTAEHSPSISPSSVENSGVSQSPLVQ
Outline: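 Readout is reporter mRNA induction: RNA reverse-transcribed, PCR-amplified, FAM-labelled, HpaI-cut and resolved by capillary electrophoresis. Transiently transfected HepG2 cells carrying exogenous NR–Gal4 chimeras were dosed for 24 h; activity fitted upward relative to DMSO.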

[19] = target: Retinoic acid receptor alpha (Homo sapiens) (UniProt P10276); assay: ATG_RARa_TRANS: Attagene TRANS-FACTORIAL HepG2 Assay for human Retinoic Acid Receptor alpha (RARa) (AID 2283005; active = hit-call score of the fitted dose curve at least 0.9, where 1 is the maximum)
Sequence of Retinoic acid receptor alpha (Homo sapiens) (P10276 whole entry, looked up, the tested form may be a part): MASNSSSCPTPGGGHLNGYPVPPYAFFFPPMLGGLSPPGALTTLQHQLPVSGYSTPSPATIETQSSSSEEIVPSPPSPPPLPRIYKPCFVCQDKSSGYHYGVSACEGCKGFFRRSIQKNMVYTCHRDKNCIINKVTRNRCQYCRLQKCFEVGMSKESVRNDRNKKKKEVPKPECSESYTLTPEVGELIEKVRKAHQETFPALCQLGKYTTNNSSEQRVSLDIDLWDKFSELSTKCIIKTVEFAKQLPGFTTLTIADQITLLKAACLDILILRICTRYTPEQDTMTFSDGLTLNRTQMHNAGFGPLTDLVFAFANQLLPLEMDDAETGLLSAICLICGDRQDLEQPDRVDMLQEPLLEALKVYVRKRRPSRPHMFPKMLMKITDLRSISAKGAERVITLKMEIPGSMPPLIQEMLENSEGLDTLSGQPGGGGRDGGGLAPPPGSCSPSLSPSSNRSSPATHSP
Outline: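 HepG2 cells transiently transfected with multiple reporter units expressing chimeric RARα-GAL4 fusion, with GAL4-UAS-driven reporters. After 24 h compound exposure, reporter mRNA induction quantified by RT-PCR and capillary electrophoresis with fluorescent labeling; gain-of-signal fitted relative to DMSO control.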

[20] = target: human Retinoic Acid Receptor gamma (RARg), RARG (gene 5916) (UniProt P13631); assay: ATG_RARg_TRANS: Attagene TRANS-FACTORIAL HepG2 Assay for human Retinoic Acid Receptor gamma (RARg) (AID 2283009; active = hit-call score of the fitted dose curve at least 0.9, where 1 is the maximum)
Sequence of human Retinoic Acid Receptor gamma (RARg), RARG (gene 5916) (P13631 whole entry, looked up, the tested form may be a part): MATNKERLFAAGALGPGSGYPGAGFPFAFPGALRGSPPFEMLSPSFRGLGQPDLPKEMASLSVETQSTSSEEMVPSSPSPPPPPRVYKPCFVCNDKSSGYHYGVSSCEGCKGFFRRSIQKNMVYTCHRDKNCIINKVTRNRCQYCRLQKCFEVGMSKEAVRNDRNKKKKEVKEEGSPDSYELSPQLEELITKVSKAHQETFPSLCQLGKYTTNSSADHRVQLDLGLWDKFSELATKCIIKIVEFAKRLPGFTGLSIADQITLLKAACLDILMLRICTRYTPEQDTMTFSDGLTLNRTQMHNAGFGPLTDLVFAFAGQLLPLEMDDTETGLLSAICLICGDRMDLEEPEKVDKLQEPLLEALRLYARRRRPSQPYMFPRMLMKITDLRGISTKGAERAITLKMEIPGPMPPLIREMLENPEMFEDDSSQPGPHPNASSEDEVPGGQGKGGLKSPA
Outline: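 Gain-of-signal relative to DMSO is reported from fluorescent capillary electrophoresis of RT-PCR reporter products. These came from HepG2 cells expressing transfected RARg-GAL4 chimeras with UAS reporters, harvested 24 h after dosing.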

Measured: AC50

CCCCCCCC(=O)O
not listed: [16] | [17] | [18] | [19] | [20]
inactive: all other assays above

CC(O)C(=O)O (centres undefined)
not listed: [7] | [8] | [9] | [10] | [12] | [13] | [14]
inactive: all other assays above

O=C(O)c1ccccc1C(c1ccc(O)cc1)c1ccc(O)cc1
not listed: [6] | [14]
inactive: all other assays above

c1ccc2cc3c(ccc4ccccc43)cc2c1
inactive: [1] | [2] | [3] | [5] | [6] | [7] | [8] | [9] | [11] | [12] | [19] | [15] | [20]
active: [5] 1.21 µM and 7.63 µM | [10] 2480 nM | [13] 148 nM | [14] 16.9 µM and 6.24 µM and 6.09 µM

O=C(OCCOCCOC(=O)c1ccccc1)c1ccccc1
not listed: [11] | [14] | [15] | [19]
inactive: all other assays above

N#C[C@@H]1CC(F)(F)CN1C(=O)CNC1CC2CCC(C1)N2c1ncccn1 (some centres undefined)
not listed: [11] | [14] | [17] | [19] | [20]
inactive: all other assays above
